# Laboratory results published in PubChem BioAssay AID431 (Sanford-Burnham Center for Chemical Genomics, 2006).
# Where “and” joins values, the source holds several entries; their conditions need not be identical. Equal entries are not always repeated. Screen size: about 63,000 compounds; about 1,100 (1.7%) were called active. The entries come from a sample that favours actives as a whole. Potency and affinity values are given separately. Values without a mark were called inactive.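 Rule for the calls: active = compounds whose percent cytotoxicity in the single-dose primary screen, scaled between solvent and toxic-drug controls, exceeds 50; inactive = the rest.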
# Test: cytotoxicity in KRAS-transformed pancreatic duct cells, primary screen, cell-based, fluorescence, HTS (AID 431);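 note: 0% = DMSO solvent wells and 100% = doxorubicin-treated wells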
# Details: HPDE-C7K KRASV12 cells, Alamar Blue viability, 48 h; at 10 µM; hits give high values
row,Compound,cytotoxicity
1,Cc1nn(C)cc1C1C2=C(CC(C)(C)CC2=O)OC2=C1C(=O)CC(C)(C)C2,2.9%
2,CCCc1nc2sc3c(SCC(=O)NCc4ccco4)ncnc3c2c2c1CCC2,50.3% (active)
3,CCOC(=O)/C=C(\C)Sc1cc(=O)oc2ccccc12,77.6% (active)
4,CCOC(=O)C1=C(C)Nc2nnnn2C1c1cccc(OC)c1OC (stereo unspecified),-16.1%
5,Cc1nnc(SCc2cc(=O)[nH]c(Nc3nc(C)c4ccccc4n3)n2)s1,3.9%
6,Cn1c(COc2ccccc2)nnc1SCCN1CCOCC1,-8.5%
7,Cn1c(C(=O)Nc2ccc3c(c2)OCCO3)cc2c(=O)n(C)c3ccccc3c21,48.6%
8,CCCn1c(=C(C#N)C#N)s/c(=C2\C=Cc3ccccc3N2CC)c1=O,6%
9,O=C(CCN1C(=O)C2C3C=CC(C3)C2C1=O)NCc1cccnc1 (stereo unspecified),-6.8%
10,N#Cc1cccc(C(c2nnnn2CCc2ccccc2)N2CCN(C3CCCCC3)CC2)c1 (stereo unspecified),7.9%
11,CCOC(=O)CSC1=C(C#N)C(c2ccco2)C(C(=O)OCc2ccccc2)=C(C)N1 (stereo unspecified),61% (active)
12,COC(=O)c1sc(Nc2ccccc2)nc1C,0.2%
13,Cc1cccc(N2CCN(C(=O)c3ccncc3)CC2C)c1 (stereo unspecified),7.3%
14,Cc1cccc2cc(C(c3nnnn3CC3CCCO3)N3CCc4ccccc4C3)c(=O)[nH]c12 (stereo unspecified),-7.5%
15,COc1ccc(OC)c(C2C(C(C)=O)=C(O)C(=O)N2CCN2CCOCC2)c1 (stereo unspecified),3.1%
16,CCOC(=O)c1ccc(NC(=O)C2CCN(S(=O)(=O)c3ccccc3)CC2)cc1,6.6%
17,O=C(CSc1nc2cc(Cl)ccc2s1)NC(=O)NCc1ccco1,-8.3%
18,CC(C)C1Cc2c(sc3c2c(=O)n(Cc2ccccc2)c2nncn32)CO1 (stereo unspecified),1.7%
19,CCOC(=O)c1[nH]c(C)c(C(=O)Nc2cc(Cl)ccc2C)c1C,55% (active)
20,COc1cccc2sc(Nc3nnc(-c4cccs4)o3)nc12,59.6% (active)
21,Clc1ccc(-n2cnnn2)cc1,-0.1%
22,O=C1NC(c2ccccc2)(C(F)(F)F)SC2=NCCCN12 (stereo unspecified),6.7%
23,Cc1ccc2oc(-c3cccc(NC(=O)C4CCCO4)c3)nc2c1 (stereo unspecified),3.3%
24,CC1=CC(C)(C)N2C(=O)C3(C(C#N)=C(N)Oc4cc(C)oc(=O)c43)c3cccc1c32 (stereo unspecified),-4.3%

row,Compound,cytotoxicity
1,CC(C)c1ccc(S(=O)(=O)N2CCN(CC(=O)Nc3ccc4c(c3)OCO4)CC2)cc1,2.2%
2,Cc1cc(C)c2c(c1)cc(C)c1nnc(SCC(=O)Nc3cc(C)on3)n12,22.6%
3,COc1ccc(C2CC(c3cc(Br)ccc3F)n3nnnc3N2)cc1 (stereo unspecified),1.9%
4,CCn1c2ccccc2c2cc(Nc3cc(C)nc4ncnn34)ccc21,74.4% (active)
5,CCCS(=O)(=O)N1CCCC(C(=O)NCCc2ccc(Cl)cc2)C1 (stereo unspecified),-3.4%
6,COc1ccc(CCNC(=O)c2c(O)c3cccc4c3n(c2=O)CC4)cc1OC,3.1%
7,CCN(CC)c1ccc2cc(-c3nc4ccccc4n3C)c(=O)oc2c1,53.3% (active)
8,O=C(NCC1CCCO1)C1CCN(C(=O)c2ccc(Cl)cc2)CC1 (stereo unspecified),-4.1%
9,CCOc1ccccc1OCC(=O)Nc1ccc(S(=O)(=O)N(C)C)cc1,3.1%
10,CCCCOc1ccc(C(=O)N2CCCCCC2)cc1,-8.5%
11,COc1ccc(CCNC(=O)CN2CCN(c3cccc(Cl)c3)CC2)cc1OC,8.7%
12,COc1cc2c(cc1OC)CN(C(=O)CSc1nnc3scc(-c4ccccc4)n13)CC2,1.3%
13,O=C(c1ccco1)N1CCN(c2c(-c3ccccc3)c3cc(Cl)ccc3[nH]c2=O)CC1,81.6% (active)
14,COc1cc(C2C(C(C)=O)=C(C)Nc3ncnn32)ccc1O (stereo unspecified),2.2%
15,O=C(c1ccncc1)N1CCN(C(=O)c2ccncc2)CC1,-16.4%
16,COc1cc2nc(N3CCN(C(=O)C4CCCO4)CC3)nc(N)c2cc1OC (stereo unspecified),-6.8% and -0.8%
17,c1ccc(Sc2nc(N3CCCCC3)nc(N3CCCCC3)n2)nc1,-16.3%
18,c1ccc2c(c1)[nH]c1c(N3CCCC3)ncnc12,20%
19,CN1CCN(C2=Nc3ccccc3Oc3ccc(Cl)cc32)CC1,-3.2%
20,COc1ccc(CN(Cc2ccccn2)C(=O)CN2C(=O)COc3ccccc32)cc1,-15.4%
21,COc1ccccc1-c1cc(C(=O)Nc2cccnc2)no1,71.3% (active)
22,Oc1ccc(-c2[nH]ncc2-c2ccc(Cl)cc2)c(O)c1,49.9%
23,CCOC(=O)N1CCN(C(=O)c2cnn3c(C(F)F)cc(-c4ccc(C)cc4)nc23)CC1,4.7%
24,COc1cc(NS(=O)(=O)c2ccc(C)cc2C)cc(OC)c1OC,30.3%

row,Compound,cytotoxicity
1,COc1ccc(C2CC(=O)c3cnc(N4CCN(Cc5ccccc5)CC4)nc3C2)cc1 (stereo unspecified),4.1%
2,Cc1cc(C)c2c(CC(=O)NCc3ccco3)coc2c1,5.6%
3,O=C(c1cc(-c2ccccc2)nc2ccccc12)N1CCN(c2ccccn2)CC1,27.1%
4,CCC(=O)Nc1ccc2c(c1)ncn2-c1ccccc1OC,-32.9%
5,Cn1c(=O)c2c(SCc3ccccn3)nc(-c3ccccc3)nc2n(C)c1=O,6.7%
6,Cc1ccc2occ(CN3CCN(c4ccccc4)CC3)c(=O)c2c1,-18.2%
7,CCC(=O)Nc1c(C#N)c2nc3ccccc3nc2n1-c1ccccc1C,2.8%
8,CCOc1ccc2nc(NC(=O)CN3CCC(n4nnc5cc(F)ccc54)CC3)sc2c1,66.6% (active)
9,COC(=O)c1[nH]c2ccc(C)cc2c1NS(=O)(=O)c1ccc(F)c(C)c1,10.9%
10,CCc1nnc(NC(=O)CSc2nnc(-c3ccccc3O)n2-c2ccc(C)cc2C)s1,61.3% (active)
11,CCS(=O)(=O)CCSc1nc2ccccc2o1,-13.9%
12,CCn1c2c(c3cc(C(=O)O)ccc31)CCCC2=O,-19.1%
13,Cc1c(Cl)cccc1NC(=O)CSCc1cc(=O)[nH][nH]1,-8.5%
14,CCN(CC)c1ccc2c(C)c(CN3CCOCC3)c(=O)oc2c1,26.6%
15,COCCN1Cc2c(sc(C)c2C)N(C(=O)c2ccccc2)C1,5.6%
16,O=C1c2ccccc2C(O)N1Cc1ccco1 (stereo unspecified),-9%
17,CCc1nnc(NC=C2C(=O)OC(C)(C)OC2=O)s1,-7.7%
18,Cc1ccc(-n2c(SCC(=O)NCc3ccco3)nc3sc(C)c(C)c3c2=O)cc1,-4%
19,O=C(NCc1ccco1)C1CCN(c2nnc(-n3cccc3)s2)CC1,-3.4%
20,Cc1ccc(-c2nc3cc(C)ccc3o2)cc1,8.8%
21,Cc1nc(SCC(=O)O)c2oc3ccccc3c2n1,-10.8%
22,O=C(CCCSc1nc2ccccc2s1)NCc1ccco1,5.8%
23,CCOC(=O)c1cc(-c2ccco2)nc2c1c(C)nn2-c1ccccc1,-7.1%
24,COc1ccccc1N1CCN(C(=O)c2ccc(NC(C)=O)cc2)CC1,-1.4%

row,Compound,cytotoxicity
1,CCSc1nnc(NC(=O)c2cc(C)oc2C)s1,10.1%
2,O=C(CCc1ccccc1)Nc1ccc(N2CCOCC2)cc1,2.6%
3,O=C(Nc1nnc(-c2ccco2)o1)C1CCCCC1,4.3%
4,CC1CN(S(=O)(=O)c2ccc(C(=O)Nc3nnc(-c4ccc5c(c4)CCCC5)o3)cc2)CC(C)O1 (stereo unspecified),33.7%
5,CCOC(=O)c1ccc(NC(=O)CN2CCc3ccccc3C2)cc1,53.1% (active)
6,N#C/C(=C(\O)c1ccco1)c1ccccn1,-1.4%
7,CCCCCN=Cc1c(C)[nH]n(-c2nc3ccccc3s2)c1=O,13.1%
8,N=c1cc(C2(O)CCCCC2)n2c(nc3ccccc32)s1,59% (active)
9,Cc1ccc2oc(=O)c3cc(C(=O)N4CCN(C(=O)c5ccco5)CC4)sc3c2c1,11%
10,COc1cccc(N2CC(O)=C(c3nc4ccccc4c(=O)[nH]3)C2=N)c1,28%
11,COc1ccc(CCNc2nc(N3CCCCC3)nc(N3CCCCC3)n2)cc1OC,45.3%
12,Cc1nnc(NC(=O)CSc2nnc(CNC(=O)c3ccccc3)n2-c2ccccc2)s1,-0.6%
13,CCOC(=O)C1=C(C)C(c2ccc(OC)cc2OC)NC(=O)N1 (stereo unspecified),-21.1%
14,CCCCOc1ccc(C(=O)N2CCC(C)CC2)cc1,-4.4%
15,c1ccc(-c2nnc3sc(-c4csc5c4CCCC5)nn23)cc1,71.6% (active)
16,COc1ccccc1-c1cc(C(=O)Nc2cc(C)on2)no1,6.8%
17,COc1cccc(-c2nc(N3CCCCC3)c3ccccc3n2)c1O,-18.8%
18,O=S(=O)(NCc1ccccc1)c1cccc2nonc12,4.4%
19,O=C(Nc1ccc2oc(-c3cccnc3)nc2c1)c1cccnc1,3.2%
20,CC(=O)Nc1cccc(NC(=O)c2ccco2)c1,-14%
21,c1ccc(CNc2ncnc3c2cnn3-c2ccccc2)cc1,36%
22,c1coc(-c2nn3c(-c4ccco4)nnc3s2)c1,-16.1%
23,Cc1cccc(C(=O)NC2CC3CCCC(C2)N3C(=O)NC2CCCCC2)c1 (stereo unspecified),-1.9%
24,CCOc1ccc(Nc2cc(C)nc(N3CCOCC3)n2)cc1,-19.5%
